# Compound activity from PubChem.
# Sampled rows, rich in hits. Any-hit rate of the full collection: about 2.9%.
# Rango complex inh – Rango-importin beta binding inhibition; Q14974; Rango CFP/YFP FRET sensor + importin beta, 45 min; Potency, µM (titrated, usually from 92.2 µM), inactives show at the highest dose inhibition of complex formation; 340,000 tested, 0.031% active; AID 540263;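 further: potency means the concentration at half of the fitted maximal effect; 0% = DMSO wells and 100% = buffer wells lacking importin beta; nearly all actives have a fitted effect of over 15% in size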
#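 Inhibition scored from the CFP 486 nm/YFP 530 nm FRET ratio 45 min after adding 0.125 microM importin beta to 50 nM Rango biosensor preincubated 5 min with compound (room temperature, PBS with DTT, Tween-20, BSA). No-importin wells as positive control.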
# Rango dissoc inh – inhibitors of RanGTP-induced Rango-importin beta complex dissociation. Biochemical FRET Rango-importin beta, RanGTP-induced dissociation. Potency, µM (titrated, usually from 46.1 µM), for the others: top-dose activity change, negative = inhibition. 340,000 tested, 0.071% active; further: potency means the concentration at half of the fitted maximal effect; % of control where 0% means no effect; nearly all actives have a fitted effect of over 45% in size
#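 Rango (0.1 uM)–importin beta (0.25 uM) complex; RanGTP-RCC1 trigger; 45 min RT; CFP/YFP FRET read.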
# DRD3 antagonist – antagonists of human D3 dopamine receptor. P35462. D3R cells, DiscoveRx beta-arrestin luminescence, antagonist mode; hits give low values. max response, negative = inhibition, %. 360,000 tested, 2.5% active. AID 652054; in the data active means max response below about -50%; inconclusive means no clear call, values can overlap the other calls; further: on the % scale 0 is the no-effect control and ±100 the full control effect
# Target sequence (P35462 whole entry, looked up): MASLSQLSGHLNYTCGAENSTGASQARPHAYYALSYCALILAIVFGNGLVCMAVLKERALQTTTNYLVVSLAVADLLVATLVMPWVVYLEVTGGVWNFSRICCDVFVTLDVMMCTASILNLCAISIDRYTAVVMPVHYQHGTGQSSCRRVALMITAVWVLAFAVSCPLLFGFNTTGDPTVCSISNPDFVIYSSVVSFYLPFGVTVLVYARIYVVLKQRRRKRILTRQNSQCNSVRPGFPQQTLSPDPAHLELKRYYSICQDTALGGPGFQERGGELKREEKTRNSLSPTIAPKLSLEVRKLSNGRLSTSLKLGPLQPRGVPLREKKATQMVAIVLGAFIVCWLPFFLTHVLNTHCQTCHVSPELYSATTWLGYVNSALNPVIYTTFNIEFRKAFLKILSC
#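 Cells plated overnight at 1500 cells/well, then exposed to library compounds with dopamine controls for 90 minutes at 37 degrees C. DiscoveRx reagent added for 30–60 minutes at room temperature; luminescence read, quantitative HTS format.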
# DRD3 agonist – D3 dopamine receptor (human) agonism; D3R DiscoveRx beta-arrestin cells, luminescence, 90 min; max activation, %; 410,000 tested, 0.58% active; in the data active means max activation above about 30%; further: 0% is about no effect
#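 Cells at 1500/well, incubated overnight, then treated with pinned compounds (dopamine as control) for 90 min at 37 degrees C. DiscoveRx reagent added for 30 - 60 minutes at room temperature; luminescence read.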
# PTAP TSG101 blk – blocks PTAP/TSG101 interaction to inhibit HIV-1 budding; Potency, µM (doses to about 115 µM), inactives show at the highest dose activity change, negative = inhibition, usual class: inhibitors; Fluorescence polarization, FITC-PTAP peptide / Tsg101 binding; 340,000 tested, under 10 active; Q99816; active means well fitted inhibition curve with a large enough effect in the main read-out, with a control signal flat, not every such curve was filed as active; inconclusive means small, poorly fitted or top-dose-only effect, or effect the other way, or a change in a side signal; inactive means no such curve, though single readings can be large or run the other way; further: potency means the concentration at half of the fitted maximal effect; % of control where 0% means no effect
#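 Compounds were pin-transferred onto Tsg101 binding domain (10 uM final) in HEPES pH 7.5 buffer, then FITC-PTAP peptide was added at 50 nM final. After 20 min at RT, polarization reported peptide displacement across a qHTS concentration series.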
# Mm-Cpn inhibitor – blocks the Methanococcus maripaludis chaperonin Mm-Cpn; 330,000 tested, 0.031% active; AID 504842; purified Mm-Cpn ATPase, ADP Transcreener TR-FRET; Potency, µM (top dose mostly 76.9 µM), for inactives: at the highest dose activity, negative = inhibition, most hits filed as inhibitors; active means well fitted inhibition curve with a large enough effect; inconclusive means small, poorly fitted or top-dose-only effect; further: potency means the concentration at half of the fitted maximal effect; on the % scale 0 is the no-effect control and ±100 the full control effect; nearly all actives have a fitted effect of over 80% in size
#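 Purified archaeal Mm-CPN (25nM final) preincubated 10 min at 37degC with compound, then 10uM ATP for 30 min at 37degC; ADP measured by HTRF Transcreener TR-FRET; buffer 30 mM TRIS pH 7.4, 100mM KCl, 5mM MgCl2, 1mM DTT.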
# * hit, by the source's call; ? = inconclusive; . = not tested or not shown. Unless noted, the call rests on the fitted dose curve.
SMILES,Rango complex inh,Rango dissoc inh,DRD3 antagonist,DRD3 agonist,PTAP TSG101 blk,Mm-Cpn inhibitor
COc1ccccc1N1CCN(C2CCCN(C(=O)c3cc(C(C)C)on3)C2)CC1 (stereo not given),.,.,-62*,-2,.,.
O=C(Cn1cnnn1)N[C@@H]1C(=O)N2C(C(=O)O)=C(CSc3nncs3)CS[C@H]12,.,.,.,0,.,.
O=C1Cc2ccccc2Sc2c(OCCN3CCCCC3)cccc21,?,?,-65*,-31,-13%,-11%
CCN1C(=O)CCCc2ccccc21,2%,-8%,22,-5,-6%,3%
O=c1[nH]c(=S)[nH]c2nc(-c3ccccc3)cnc12,2%,-22%,-20,-3,-2%,.
O=C(NCCNS(=O)(=O)c1cccc(C(F)(F)F)c1)c1cc(OCC(F)(F)F)ccc1OCC(F)(F)F,1%,12%,-12,5,2%,0%
CC(C)c1cccc(OCCCCN(C)C)c1,3%,2%,-58*,-19,-5%,3%
CC(C)NC(=O)C1(C)CCN1CCC(=O)c1ccccc1 (stereo not given),.,.,17,6,.,.
Cn1cc(C(c2ccccc2OCC(=O)O)c2cn(C)c3ccccc23)c2ccccc21,1%,3%,-20,-3,-4%,0%
CCCNS(=O)(=O)c1cccc(C(=O)OCc2cc(=O)oc3cc(OC)ccc23)c1,-4%,-11%,23,-2,-4%,-27%
CC1(c2nnc(-c3ccccc3)o2)CC(c2ccc([N+](=O)[O-])cc2)=NO1 (stereo not given),4%,2%,37,37*,0%,.
COc1ccc(C(=O)Nc2ccc(-c3n[nH]c(=S)o3)cc2)cc1OC,4%,-3%,-4,0,-6%,-12%
O=C(Nc1ccn(CCCNCc2cccc3ccccc23)c(=O)n1)OCc1ccccc1,.,.,-51*,-14,.,.
Cc1ccc(C(=O)NCCN2CCC(n3c(=O)[nH]c4ccccc43)CC2)cc1F,.,.,-70*,-11,.,.
NNC(=O)c1ccc(CSc2nc3ccccc3[nH]2)cc1,0%,14%,-56*,-7,-4%,-7%
COc1ccc(NC(=S)Nc2ccc3nsnc3c2)cc1,7%,?,-61*,-39,-9%,-19%
O=C(Cn1c2[n+](c3ccc(C(F)(F)F)cc31)CCCCC2)Nc1ccccc1,0%,-22%,-51*,-33,3%,0%
Cc1cccc(C)c1NC(=O)C1(N2C(=O)CC2c2ccccc2)CCCCC1 (stereo not given),-1%,-21%,-18,-11,-1%,4%
COc1ccc(-c2c(C(=O)c3ccccc3)[nH]c(N)c2C(=O)c2ccc(Br)cc2)cc1OC,.,.,-73*,-4,.,.
CC(C)CCn1c(N)c(S(=O)(=O)c2cccs2)c2nc3ccccc3nc21,0%,-6%,-87*,-7,.,-5%
COc1ccccc1C(=O)NC1CC2CCC(C1)N2Cc1ccccc1 (stereo not given),?,2%,-95*,-17,0%,-5%
Cc1ccc(C23CC4CC(CC(NC(=O)N5CCN(C)CC5)(C4)C2)C3)cc1,-1%,2%,?,-18,-2%,1%
CN(C)Cc1c(C(=O)Nc2ccccc2)[nH]c2ccccc12,1%,-12%,-57*,-45,-3%,-1%
Cn1cc(-c2cc3n(n2)CCC(=O)N3CC(=O)NCc2ccc(Cl)cc2)c2ccccc21,.,.,.,-18,.,.
NC(=O)SCC(=O)Nc1ccc(Cl)c(Cl)c1,-4%,-5%,0,1,0%,?
COc1cccc(C(=O)NC(=NCCc2c[nH]c3ccc(OC)cc23)Nc2nc(C)cc(C)n2)c1,.,.,.,5,.,.
CCOc1ccc2oc(=O)cc(CN3CCN(c4ccc(Cl)cc4)CC3)c2c1,.,.,.,5,.,.
Cc1ccc(C)c(CNC(=O)C2CCN(c3nc4ccccc4nc3C(F)(F)F)CC2)c1,.,.,.,-4,.,.
COc1cc(C(=O)N2CC(=O)Nc3ccc(C)cc3C2c2ccc(F)cc2)cc(OC)c1OC (stereo not given),.,.,.,-22,.,.
COc1ccc(N2CCN(c3nc(NCCc4ccc(OC)c(OC)c4)nc(OC)n3)CC2)cc1,-5%,22%,58,38*,-5%,.
